What all share (experiment): NCI-60 one-dose screen, 48 h (100 = growth as untreated, 0 = no growth, -100 = all killed)
Holding throughout (conditions): 10 µM unless noted

The subject of test [1] is DU-145 prostate.
Test [2] has as its system K-562 leukemia.
For test [3], the system named is MALME-3M melanoma.
The test system of test [4] is MDA-MB-231 breast.
Test [5] concerns RXF 393 renal.
The test system of test [6] is SF-268 CNS.
Test [7] concerns SF-295 CNS.
Test [8] deals with SF-539 CNS.
The subject of test [9] is UACC-257 melanoma.
The subject of test [10] is M14 melanoma.

About 83,000 compounds went through this panel and 20% of them were active in at least one assay; those are over-represented in the sample as a whole.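 How to read the values: 0–100, growth inhibition (40 = 60% inhibited); 0, no net growth; -100 to 0, cell death (-40 = 40% of starting cells died; -100 = all dead).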 Values without a mark were called inactive. Activity calls are given as the source filed them. The calls were made as follows: active = growth percent below 10; inactive = the rest.

Regarding `COc1cc(-c2cc(-c3cccs3)c(C#N)c(N3CCOCC3)n2)cc(OC)c1OC`, the growth was 98.7% in test [1]; 10.9% in test [2]; 116% in test [3]; 65.4% in test [4]; 40.6% in [5]; 113% in test [6]. The growth was 62% in [7], 58.9% in test [8], 20.7% in [9] and 44.6% in test [10].
As for `O=C1/C(=C/c2ccc(F)cc2)COc2ccc(O)c(O)c21`, the growth in test [1] was 18.6%; in test [2], 10.6%; in [3], -10.4% (active); in [4], -12.1% (active); in test [5], -3.02% (active); in [6] it was 13.1%. Besides, the growth in [7] was 75%; in test [8], -62.1% (active); in test [9], 15.8%; in test [10], 37.5%.
As to `C=C(C)[C@@H]1CC[C@]2(C(=O)N3CCN(C)CC3)CC[C@]3(C)[C@H](CC[C@@H]4[C@@]5(C)CC(=C/c6ccncc6)/C(=N/O)C(C)(C)[C@@H]5CC[C@]43C)[C@@H]12`, the growth in [1] was 77.1%; in test [2], 34.4%; in [3] it was 87.4%; in [4] it was 65.7%; in [5], 71.9%; in [6], 63%. Further, the growth was 91.6% in test [7], 83.6% in test [8], 85.8% in test [9] and 94.5% in test [10].
Turning to `CCOC(=O)CSc1ncnc2c1c(-c1ccccc1)c(-c1ccccc1)n2-c1ccc(C)cc1`, the growth in [1] was 74.4%; in test [2], 38%; in [3] it was 62.1%; in [4], 85.7%; in test [5], 105%; in [6], 86.2%. The growth in [7] was 76.2%; in test [8], 86.2%; in test [9] it was 51.9%; in test [10], 75.6%.
Consider `Cc1cccnc1NC(=S)Nc1ncccc1C`, for which the growth in [1] is 113%; in [2], 65.3%; in test [3] it was 113%; in test [4], 112%; in test [5], 92.3%; in test [6], 108%. In addition, the growth in [7] was 81.2%; in test [8] it was 107%; in test [9], 116%; in [10], 102%.
As to `CC(C)CCC[C@@H](C)[C@H]1CC[C@H]2[C@@H]3CC=C4C[C@@H](C(C(=O)O)C(=O)O)CC[C@]4(C)[C@H]3CC[C@]12C`, the growth in [1] was -83.5% (active); in test [2], -48.3% (active); in test [3], -43% (active); in test [4], -28.2% (active); in [5], -49.8% (active); in test [6], -24.6% (active). Besides, the growth in test [7] is -61.2% (active); in [8] it was -27.3% (active); in [9], -49.8% (active); in [10], -72.9% (active).
As for `C#Cc1cccc(Nc2ncnc3ccc(-c4cncc(NS(C)(=O)=O)c4)cc23)c1`, the growth in [1] is 28.3%; in test [2] it was 37.2%; in [3], 33.2%; in test [4], 23.7%; in [5], 7.78% (active); in test [6] it was 24.1%. Besides, the growth was 37.6% in test [7], 17% in [8], 37.4% in test [9] and 47% in test [10].
`CC1=C(CCC(C)N(C)Cc2ccc(OCCCN3CCCC3)cc2)C(C)(C)CCC1` (stereo not given): the growth was 65.3% in test [1]; -22.2% (active) in test [2]; -89.4% (active) in test [3]; -43.6% (active) in test [4]; -37.5% (active) in [5]; 48.2% in test [6]. Also, the growth in test [7] is -4.45% (active); in [8] it was -79% (active); in [9] it was -74.3% (active); in test [10], -77.2% (active).
As for `COc1ccc2nc3ccc(OC)cc3c(SCCCN)c2c1`, the growth in test [1] was 19.8%; in test [2], -33.6% (active); in [3] it was 95%; in test [4], 102%; in [5], 49.1%; in test [6], 94.1%. Also, the growth is 95.9% in test [7], 108% in test [8], 105% in [9] and 81% in [10].
For the compound `Cc1nc(N2CCOCC2)sc1S(N)(=O)=O`, the growth in test [1] was 105%; in [2] it was 110%; in test [3], 96%; in test [4] it was 101%; in [5], 103%; in [6], 94%. In addition, the growth is 94.1% in [7], 98% in [8], 97.4% in [9] and 103% in test [10].
In the case of `Cn1c(=O)c2c(nc(NC3=NS(=O)(=O)c4ccccc43)n2CC(=O)N2CCc3ccccc32)n(C)c1=O`, the growth was 106% in [1]; 114% in test [2]; 103% in test [3]; 94.3% in test [4]; 92.7% in test [5]; 97.5% in test [6]. Further, the growth was 105% in test [7], 98.1% in [8], 94.9% in [9] and 89.1% in [10].

For the origin of these results see PubChem BioAssay (NCI).
